# According to PubChem BioAssay:
# Results with a measured potency or affinity are listed apart. Activity calls are given as the source filed them. The rule behind the calls is not given here.
# Assay: A549 cell cytotoxicity, dose response, cytotoxicity control, plate reader, cherry-pick, antagonist series (AID 743412)
# Settings: series mostly up to 26 µM
row,SMILES,outcome
1,COCCn1c(C)cc(C(=O)CSc2nc3ccccc3s2)c1C,inactive
2,c1ccc(-n2nnnc2Sc2ncnc3sc4c(c23)CCCC4)cc1,inactive
3,CN(C)c1ccc(C(=O)Nc2nc3c(s2)CCCC3)cc1,inactive
4,COc1ccc(CC(=O)Nc2cccc(-c3nnc(-c4cccc(C)c4)o3)c2)cc1OC,inactive
5,c1ccc(COc2ccc(OCCCN3CCCC3)cc2)cc1,inactive
6,C[C@@H]1CN([C@H](C)CO)C(=O)CCCn2nncc2CO[C@H]1CN(C)C(=O)Nc1cccc2ccccc12,inactive
7,Cc1csc(NC(=O)c2cnc3ccccc3n2)n1,inactive
8,O=C(Cn1ncc(Cl)c(Cl)c1=O)c1ccc2c(c1)OCCO2,inactive
9,COc1ccc(-c2[nH]ncc2-c2ccc3c(c2)OCCO3)c(O)c1,inactive
10,O=C(Nc1ccc(N2CCN(C(=O)c3ccc(Cl)cc3)CC2)cc1)c1cc2ccccc2o1,inactive
11,O=C(Nc1cccc(O)c1)c1cc(-c2ccc3c(c2)OCO3)on1,inactive
12,CCOC(=O)c1sc(NC(=O)Nc2ccccc2F)nc1C,inactive
13,CC(=O)N1CCCC(c2cc(C(=O)Nc3ccccc3)no2)C1 (centres undefined),inactive
14,CCCOc1ccc2cc(-c3ccccn3)c(=O)oc2c1,inactive
15,Cc1ccc(-c2nnc(Nc3ccccc3)o2)cc1,inactive
16,CC(C)(C)c1ccc(-c2nc(-c3ccncc3)no2)cc1,inactive
17,C[C@@H]1CN([C@@H](C)CO)C(=O)c2cc(NS(=O)(=O)c3ccc(F)cc3)ccc2O[C@H]1CN(C)Cc1ccc(-c2ccccc2)cc1,inactive
18,CC1CCCN(c2ncnc3c2cnn3-c2ccccc2)C1 (centres undefined),inactive
19,O=C(Nc1ccccc1)c1cn2ccccc2n1,inactive
20,Cc1ccc(-c2noc(-c3cccs3)n2)cc1,inactive

row,SMILES,outcome
1,COc1ccc(C(=O)Nc2ccc3ccccc3c2)cc1,inactive
2,O=C(Nc1nc2c(s1)CCCC2)C1COc2ccccc2O1 (centres undefined),inactive
3,O=c1c2c(nc3cc(-c4ccc(F)cc4)[nH]n13)CCCC2,inactive
4,O=C(Nc1nc(-c2ccc(S(=O)(=O)N3CCOCC3)cc2)cs1)c1ccccc1,inactive
5,O=C(CN1C(=O)c2ccccc2S1(=O)=O)Nc1ncc(Cl)cc1Cl,inactive
6,Cc1ccc(-n2ncc3c(N4CCN(c5ccccc5)CC4)ncnc32)c(C)c1,inactive
7,CCC(=O)Nc1cc2nn(-c3ccc(OC)cc3)nc2cc1C,inactive
8,Cc1cc(C)c(Cc2c(C)nc3c(C(=O)NCc4ccco4)cnn3c2C)c(C)c1,inactive
9,CSc1nc2ccc(NC(=O)c3ccccn3)cc2s1,inactive
10,COc1ccc2nc(-c3ccc(F)cc3)sc2c1,inactive
11,O=C(NC1(Cc2ccccc2)CCN(Cc2ccc(-c3ccccc3)cc2)C1=O)c1ccccc1 (centres undefined),inactive
12,COc1cc(NC(=O)c2cccc3c(-c4cccnc4)coc23)cc(OC)c1OC,inactive
13,COc1ccc(-c2cc(C(=O)N3CCOCC3)no2)cc1,inactive
14,Cn1cccc1C(=O)OCC(=O)Nc1ccc2c(c1)OCCO2,inactive
15,O=C(O)c1cccc(-c2noc(-c3cccc(Cl)c3)n2)c1,inactive
16,Cc1cnc(NC(=O)c2ccc(OCC3CCCO3)cc2)s1 (centres undefined),inactive
17,COc1cccc(-c2cc(C(=O)Nc3cccc(O)c3)no2)c1,inactive
18,Cc1ccc(-c2cnn3c(N4CCOCC4)cc(C)nc23)cc1,inactive
19,C[C@H](CO)N1C[C@H](C)[C@H](CN(C)C(=O)Cc2ccccc2)OCCCC[C@H](C)Oc2ccc(NC(=O)Nc3ccc(C(F)(F)F)cc3)cc2C1=O,inactive
